From PubChem BioAssay (NCI)
This is part of a sample that, as a whole, favours compounds with a hit. Of some 79,000 tested, about 15% had one in any assay. The source made the active and inactive calls. No stated cut-off is given here; in the data, active means growth inhibition above about 70%; inactive means the rest.

What was measured:
[1] = NCI Yeast Anticancer Drug Screen. Data for the rad52 strain (AID 147);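 further: 0% = growth of vehicle-treated control cultures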; conditions: S. cerevisiae rad52 mutant growth inhibition, hits give high values
Summary of the method: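 Measured: yeast growth inhibition. System: strain with a defined DNA damage repair alteration. Reference: vehicle-treated control cultures.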

[2] = NCI Yeast Anticancer Drug Screen. Data for the wt1 strain (AID 149);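 further: 0% = growth of vehicle-treated wt1 cultures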; conditions: S. cerevisiae wt1 strain (SPY 50644) growth inhibition, hits give high values
Summary of the method: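 Readout: yeast growth inhibition, normalised to vehicle controls, in the wt1 strain exposed to test compounds.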

[3] = NCI Yeast Anticancer Drug Screen. Data for the rad50EPP+ strain (AID 151);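 further: 0% = growth of vehicle-treated control cultures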; conditions: S. cerevisiae rad50 mutant strain, hits give high values
Summary of the method: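 One strain with a rad50 alteration (rad50EPP+) was compound-treated, its growth then compared to that of vehicle controls.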

[4] = NCI Yeast Anticancer Drug Screen. Data for the mgt1 strain (AID 153); conditions: S. cerevisiae mgt1 mutant growth inhibition, hits give high values
Summary of the method: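 After exposure of the mgt1 yeast mutant to compound, growth was measured and reported as inhibition compared with vehicle controls.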

[5] = NCI Yeast Anticancer Drug Screen. Data for the rad50 strain (AID 155);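 further: 0% = growth of vehicle-only cultures of the same strain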; conditions: S. cerevisiae rad50 strain growth inhibition, hits give high values
Summary of the method: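 Compounds were tested on a yeast strain with an engineered DNA damage repair alteration; the reported value is growth inhibition normalised to vehicle treatment.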

[6] = NCI Yeast Anticancer Drug Screen. Data for the mec2-1 strain (AID 157); conditions: S. cerevisiae mec2-1 strain, hits give high values
Summary of the method: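 Test agents were screened against the mec2-1 yeast strain, with defined DNA repair or cell cycle alteration. Growth was scored as inhibition against vehicle-only controls.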

[7] = NCI Yeast Anticancer Drug Screen. Data for the rad14 strain (AID 159);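 further: 0% = growth of vehicle-treated control cultures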; conditions: S. cerevisiae rad14 strain growth inhibition, hits give high values
Summary of the method: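 Compound-treated yeast with a defined DNA-repair lesion; growth inhibition normalised to vehicle-treated cultures.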

[8] = NCI Yeast Anticancer Drug Screen. Data for the sgs1 mgt1 strain (AID 161);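 further: 0% = growth of cultures given vehicle only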; conditions: S. cerevisiae sgs1 mgt1 strain, hits give high values
Summary of the method: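 Genetically altered yeast, compound exposure, growth inhibition relative to vehicle.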

[9] = NCI Yeast Anticancer Drug Screen. Data for the CLN2oe strain (AID 163);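 further: 0% = growth of vehicle-only control cultures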; conditions: S. cerevisiae CLN2oe strain, hits give high values
Summary of the method: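 Here, growth inhibition in a cell-cycle-altered yeast strain after compound exposure was quantified against vehicle control growth.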

[10] = NCI Yeast Anticancer Drug Screen. Data for the cln2 rad14 strain (AID 165);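 further: 0% = growth equal to vehicle treated cultures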; conditions: S. cerevisiae cln2 rad14 strain, hits give high values
Summary of the method: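 Growth of compound-exposed yeast (cln2 rad14 genotype) measured and expressed as inhibition relative to vehicle.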

[11] = NCI Yeast Anticancer Drug Screen. Data for the bub3 strain (AID 167); conditions: S. cerevisiae bub3 mutant strain, hits give high values
Summary of the method: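 Growth of a checkpoint-deficient yeast mutant is measured after compound exposure. Values represent inhibition relative to vehicle.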

[12] = NCI Yeast Anticancer Drug Screen. Data for the wt2 strain (AID 169);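 further: 0% = growth of vehicle-treated yeast cultures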; conditions: S. cerevisiae wt2 strain growth inhibition, hits give high values
Summary of the method: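 Genetically defined yeast strains from a DNA-repair/cell-cycle panel were used. Compound-exposed yeast growth was measured, and the inhibition was calculated relative to vehicle treatment.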

[13] = NCI Yeast Anticancer Drug Screen. Data for the mlh1 strain (AID 171);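 further: 0% = growth of vehicle-treated control cultures of the same strain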; conditions: S. cerevisiae mlh1 strain growth inhibition, hits give high values
Summary of the method: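 Here the genetically defined yeast mutant is grown with each compound, and the extent to which its growth falls below that of vehicle-exposed cells is reported.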

[14] = NCI Yeast Anticancer Drug Screen. Data for the sgs1 strain (AID 173);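 further: 0% = growth of vehicle-only control cultures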; conditions: S. cerevisiae sgs1 mutant, hits give high values
Summary of the method: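 Relative growth inhibition, referenced to vehicle, was determined in a yeast strain with a defined alteration affecting DNA damage repair or cell cycle control after compound exposure.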

[15] = NCI Yeast Anticancer Drug Screen. Data for the mlh1 rad18 strain (AID 175); conditions: S. cerevisiae mlh1 rad18 strain growth inhibition, hits give high values
Summary of the method: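 In this whole-cell yeast screen, a strain with altered DNA damage repair is challenged with compound, and its growth is measured against matched vehicle-treated controls.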

[16] = NCI Yeast Anticancer Drug Screen. Data for the rad18 strain (AID 177); conditions: S. cerevisiae rad18 mutant growth inhibition, hits give high values
Summary of the method: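 Screen uses a yeast strain with a defined lesion in DNA damage repair; compound effect is read as loss of growth compared to untreated vehicle cultures.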

[17] = at 5.0 µM (retest, dose inferred, filed as 0.5)
[18] = at 50.0 µM (retest, dose inferred, filed as 5.0)

Measured: growth inhibition

COc1ccc(/C=C(/C)[N+](=O)[O-])cc1
active: [1]; at 11.0 µM 81% | [1]; at 33.0 µM 95% | [1]; at 100.0 µM 99% | [2]; at 33.0 µM 72% | [2]; at 100.0 µM 99% | [3]; at 3.7 µM 83% | [3]; at 11.0 µM 94% | [3]; at 33.0 µM 97% | [3]; at 100.0 µM 99% | [4]; at 33.0 µM 80% | [4]; at 100.0 µM 99% | [5]; at 11.0 µM 79% | [5]; at 33.0 µM 94% | [5]; [18] 94% | [5]; at 50.0 µM 80.3% | [5]; at 100.0 µM 99% | [6]; at 33.0 µM 78% | [6]; [18] 98% | [6]; at 50.0 µM 90.3% | [6]; at 100.0 µM 99% | [7]; at 100.0 µM 99% | [8]; [18] 85% | [8]; at 50.0 µM 87.8% | [9]; at 33.0 µM 71% | [9]; at 100.0 µM 99% | [10]; [18] 94% | [11]; at 33.0 µM 93% | [11]; [18] 99% | [11]; at 50.0 µM 90.8% | [11]; at 100.0 µM 98% | [12]; at 100.0 µM 99% | [13]; at 33.0 µM 97% | [13]; at 100.0 µM 99% | [14]; at 33.0 µM 86% | [14]; at 100.0 µM 98% | [15]; [18] 99% | [15]; at 50.0 µM 81.5% | [16]; at 100.0 µM 99%
inactive: [1]; at 1.2 µM 8% | [1]; at 3.7 µM 36% | [2]; at 1.2 µM -28% | [2]; at 3.7 µM -21% | [2]; at 11.0 µM -18% | [3]; at 1.2 µM 57% | [4]; at 1.2 µM -22% | [4]; at 3.7 µM -17% | [4]; at 11.0 µM 0% | [5]; at 1.2 µM -10% | [5]; at 3.7 µM 23% | [5]; [17] 49% | [6]; at 1.2 µM -44% | [6]; at 3.7 µM -51% | [6]; [17] 16% | [6]; at 11.0 µM -34% | [7]; at 1.2 µM -20% | [7]; at 3.7 µM -25% | [7]; at 11.0 µM -24% | [7]; at 33.0 µM 69% | [8]; [17] 28% | [9]; at 1.2 µM -3% | [9]; at 3.7 µM -10% | [9]; at 11.0 µM -9% | [10]; [17] 37% | [10]; at 50.0 µM 60% | [11]; at 1.2 µM -27% | [11]; at 3.7 µM -28% | [11]; [17] 28% | [11]; at 11.0 µM -6% | [12]; at 1.2 µM -5% | [12]; at 3.7 µM -4% | [12]; at 11.0 µM -1% | [12]; at 33.0 µM 59% | [13]; at 1.2 µM -12% | [13]; at 3.7 µM -16% | [13]; at 11.0 µM -2% | [14]; at 1.2 µM 20% | [14]; at 3.7 µM 41% | [14]; at 11.0 µM 42% | [15]; [17] 22% | [16]; at 1.2 µM -14% | [16]; at 3.7 µM -8% | [16]; at 11.0 µM -17% | [16]; at 33.0 µM 42%

O=C1NC(=S)NC(=O)C1=Cc1ccc([N+](=O)[O-])o1
inactive: [1]; at 1.2 µM -50% | [1]; at 3.7 µM -58% | [1]; at 11.0 µM -6% | [1]; at 33.0 µM 57% | [2]; at 1.2 µM -18% | [2]; at 3.7 µM -4% | [2]; at 11.0 µM -1% | [2]; at 33.0 µM -1% | [2]; at 100.0 µM 6% | [3]; at 1.2 µM 11% | [3]; at 3.7 µM 23% | [3]; at 11.0 µM 61% | [4]; at 1.2 µM 15% | [4]; at 3.7 µM 20% | [4]; at 11.0 µM 41% | [4]; at 33.0 µM 58% | [5]; at 1.2 µM 12% | [5]; at 3.7 µM 17% | [5]; [17] 25% | [5]; at 11.0 µM 36% | [5]; at 33.0 µM 66% | [5]; [18] 69% | [6]; at 1.2 µM -16% | [6]; at 3.7 µM -20% | [6]; [17] -19% | [6]; at 11.0 µM -12% | [6]; at 33.0 µM 0% | [6]; [18] -4% | [6]; at 50.0 µM 3.2% | [7]; at 1.2 µM 5% | [7]; at 3.7 µM -10% | [7]; at 11.0 µM -7% | [7]; at 33.0 µM 16% | [7]; at 100.0 µM 36% | [8]; [17] 1% | [8]; [18] 36% | [8]; at 50.0 µM 48% | [9]; at 1.2 µM 9% | [9]; at 3.7 µM -1% | [9]; at 11.0 µM 5% | [9]; at 33.0 µM -9% | [10]; [17] 16% | [10]; [18] 35% | [10]; at 50.0 µM 16.7% | [11]; at 1.2 µM 11% | [11]; at 3.7 µM -9% | [11]; [17] 2% | [11]; at 11.0 µM -24% | [11]; at 33.0 µM -28% | [11]; [18] 10% | [11]; at 50.0 µM 4.45% | [11]; at 100.0 µM 53% | [12]; at 1.2 µM -20% | [12]; at 3.7 µM -12% | [12]; at 11.0 µM 2% | [12]; at 33.0 µM -8% | [12]; at 100.0 µM 64% | [13]; at 1.2 µM 15% | [13]; at 3.7 µM 33% | [13]; at 11.0 µM 21% | [13]; at 33.0 µM 41% | [14]; at 1.2 µM -11% | [14]; at 3.7 µM 2% | [14]; at 11.0 µM 10% | [14]; at 33.0 µM 32% | [14]; at 100.0 µM 54% | [15]; [17] -15% | [15]; [18] 2% | [15]; at 50.0 µM 64% | [16]; at 1.2 µM 21% | [16]; at 3.7 µM 16% | [16]; at 11.0 µM 57%
active: [1]; at 100.0 µM 85% | [3]; at 33.0 µM 87% | [3]; at 100.0 µM 92% | [4]; at 100.0 µM 79% | [5]; at 50.0 µM 77.6% | [5]; at 100.0 µM 87% | [6]; at 100.0 µM 87% | [9]; at 100.0 µM 82% | [13]; at 100.0 µM 81% | [16]; at 33.0 µM 83% | [16]; at 100.0 µM 92%
